Results: ChEMBL document CHEMBL1961873, “Compounds: GSK PKIS; Assays: Nanosyn kinase panel” (2012)

Key:
[1] = molecular target: Fibroblast growth factor receptor 4 (Homo sapiens) (UniProt P22455); conditions: at 1 µM;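 note: reported figure is the averaged percent inhibition of FGFR4, from the GSK PKIS kinase screening panel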
[2] = molecular target: Tyrosine-protein kinase Fgr (Homo sapiens) (UniProt P09769); conditions: at 0.1 µM
[3] = molecular target: Tyrosine-protein kinase Fgr (Homo sapiens) (UniProt P09769); conditions: at 1 µM
[4] = molecular target: Vascular endothelial growth factor receptor 1 (Homo sapiens) (UniProt P17948); conditions: at 0.1 µM
[5] = molecular target: Vascular endothelial growth factor receptor 1 (Homo sapiens) (UniProt P17948); conditions: at 1 µM
[6] = molecular target: Receptor-type tyrosine-protein kinase FLT3 (Homo sapiens) (UniProt P36888); conditions: at 0.1 µM
[7] = molecular target: Receptor-type tyrosine-protein kinase FLT3 (Homo sapiens) (UniProt P36888); conditions: at 1 µM
[8] = molecular target: Non-receptor tyrosine-protein kinase TYK2 (Homo sapiens) (UniProt P29597); conditions: at 1 µM;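 note: values are mean percent inhibition of TYK2 kinase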
Chain of Non-receptor tyrosine-protein kinase TYK2 (Homo sapiens) (P29597 whole entry): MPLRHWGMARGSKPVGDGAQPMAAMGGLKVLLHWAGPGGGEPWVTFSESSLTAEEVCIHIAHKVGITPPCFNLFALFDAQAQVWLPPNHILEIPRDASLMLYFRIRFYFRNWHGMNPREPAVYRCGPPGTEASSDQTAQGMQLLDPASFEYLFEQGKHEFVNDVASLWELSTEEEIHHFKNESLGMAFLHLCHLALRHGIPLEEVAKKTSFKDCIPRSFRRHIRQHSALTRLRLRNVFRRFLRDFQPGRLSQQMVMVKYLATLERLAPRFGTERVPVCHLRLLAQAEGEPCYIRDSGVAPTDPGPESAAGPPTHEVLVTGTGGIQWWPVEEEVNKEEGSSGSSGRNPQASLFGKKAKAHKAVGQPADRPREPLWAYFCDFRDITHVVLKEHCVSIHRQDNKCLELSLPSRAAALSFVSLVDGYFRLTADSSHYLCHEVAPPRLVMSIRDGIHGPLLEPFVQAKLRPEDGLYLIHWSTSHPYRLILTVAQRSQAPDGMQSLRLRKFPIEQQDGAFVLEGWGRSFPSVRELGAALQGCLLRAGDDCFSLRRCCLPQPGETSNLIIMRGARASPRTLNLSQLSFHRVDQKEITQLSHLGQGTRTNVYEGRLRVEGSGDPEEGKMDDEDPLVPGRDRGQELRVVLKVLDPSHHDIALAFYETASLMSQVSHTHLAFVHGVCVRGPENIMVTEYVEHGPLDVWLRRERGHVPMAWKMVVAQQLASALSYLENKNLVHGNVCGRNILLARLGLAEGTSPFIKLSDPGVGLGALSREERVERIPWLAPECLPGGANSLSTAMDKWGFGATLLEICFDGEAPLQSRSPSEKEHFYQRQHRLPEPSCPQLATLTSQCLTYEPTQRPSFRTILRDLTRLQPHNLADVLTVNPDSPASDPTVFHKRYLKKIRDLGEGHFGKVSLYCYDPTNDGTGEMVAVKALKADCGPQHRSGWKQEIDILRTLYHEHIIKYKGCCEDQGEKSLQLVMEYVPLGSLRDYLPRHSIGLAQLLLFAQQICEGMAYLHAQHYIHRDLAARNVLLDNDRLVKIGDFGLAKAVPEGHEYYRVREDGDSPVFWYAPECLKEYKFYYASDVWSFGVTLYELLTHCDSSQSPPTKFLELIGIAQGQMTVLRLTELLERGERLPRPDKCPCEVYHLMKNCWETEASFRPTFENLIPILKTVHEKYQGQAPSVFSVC

[9] = molecular target: T1, Tyrosine-protein kinase receptor TYRO3 (Homo sapiens) (UniProt Q06418); conditions: at 0.1 µM
T1 sequence (whole entry): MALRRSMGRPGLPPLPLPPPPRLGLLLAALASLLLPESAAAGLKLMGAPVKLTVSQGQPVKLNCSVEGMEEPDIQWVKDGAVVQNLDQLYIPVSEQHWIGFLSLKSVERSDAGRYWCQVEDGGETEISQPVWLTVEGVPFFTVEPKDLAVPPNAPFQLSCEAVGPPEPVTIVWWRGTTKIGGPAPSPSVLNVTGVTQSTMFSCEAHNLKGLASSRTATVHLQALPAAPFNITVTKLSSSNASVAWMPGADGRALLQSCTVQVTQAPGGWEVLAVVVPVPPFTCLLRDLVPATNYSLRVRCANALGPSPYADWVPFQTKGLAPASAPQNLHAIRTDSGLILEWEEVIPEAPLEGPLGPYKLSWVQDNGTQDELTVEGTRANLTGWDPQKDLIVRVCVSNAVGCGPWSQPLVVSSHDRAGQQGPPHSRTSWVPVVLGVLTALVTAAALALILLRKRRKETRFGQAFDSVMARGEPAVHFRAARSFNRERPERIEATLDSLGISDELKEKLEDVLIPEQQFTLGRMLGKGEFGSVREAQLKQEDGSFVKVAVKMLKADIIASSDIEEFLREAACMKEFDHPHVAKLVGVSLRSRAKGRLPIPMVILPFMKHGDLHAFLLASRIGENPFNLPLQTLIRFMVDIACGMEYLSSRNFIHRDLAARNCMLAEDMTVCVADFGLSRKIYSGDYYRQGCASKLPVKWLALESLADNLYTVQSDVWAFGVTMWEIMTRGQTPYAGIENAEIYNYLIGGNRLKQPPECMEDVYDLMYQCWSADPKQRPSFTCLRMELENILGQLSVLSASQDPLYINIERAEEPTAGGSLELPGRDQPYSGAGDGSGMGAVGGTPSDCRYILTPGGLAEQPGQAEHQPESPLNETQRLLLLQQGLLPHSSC

[10] = molecular target: T1, Tyrosine-protein kinase receptor TYRO3 (Homo sapiens); conditions: at 1 µM
[11] = molecular target: Tyrosine-protein kinase Yes (Homo sapiens) (UniProt P07947); conditions: at 0.1 µM
Chain of Tyrosine-protein kinase Yes (Homo sapiens) (P07947 2-543 limits assumed): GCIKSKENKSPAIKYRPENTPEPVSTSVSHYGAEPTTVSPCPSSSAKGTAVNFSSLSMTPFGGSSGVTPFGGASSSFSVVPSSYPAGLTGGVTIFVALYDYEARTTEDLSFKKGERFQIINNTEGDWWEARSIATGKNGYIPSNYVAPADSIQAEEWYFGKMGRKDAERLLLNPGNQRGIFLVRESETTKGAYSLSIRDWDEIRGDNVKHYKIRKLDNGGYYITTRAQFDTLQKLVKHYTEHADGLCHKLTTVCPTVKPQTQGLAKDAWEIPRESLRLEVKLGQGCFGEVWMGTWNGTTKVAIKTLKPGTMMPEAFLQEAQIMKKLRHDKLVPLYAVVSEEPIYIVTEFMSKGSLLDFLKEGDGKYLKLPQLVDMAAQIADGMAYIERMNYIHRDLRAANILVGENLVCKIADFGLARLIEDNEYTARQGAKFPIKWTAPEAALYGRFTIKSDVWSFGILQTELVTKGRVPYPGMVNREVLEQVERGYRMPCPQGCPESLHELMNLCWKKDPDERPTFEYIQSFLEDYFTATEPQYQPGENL

[12] = molecular target: Tyrosine-protein kinase Yes (Homo sapiens) (UniProt P07947); conditions: at 1 µM
[13] = molecular target: T2, Tyrosine-protein kinase ZAP-70 (Homo sapiens) (UniProt P43403); conditions: at 0.1 µM
T2 sequence (whole entry): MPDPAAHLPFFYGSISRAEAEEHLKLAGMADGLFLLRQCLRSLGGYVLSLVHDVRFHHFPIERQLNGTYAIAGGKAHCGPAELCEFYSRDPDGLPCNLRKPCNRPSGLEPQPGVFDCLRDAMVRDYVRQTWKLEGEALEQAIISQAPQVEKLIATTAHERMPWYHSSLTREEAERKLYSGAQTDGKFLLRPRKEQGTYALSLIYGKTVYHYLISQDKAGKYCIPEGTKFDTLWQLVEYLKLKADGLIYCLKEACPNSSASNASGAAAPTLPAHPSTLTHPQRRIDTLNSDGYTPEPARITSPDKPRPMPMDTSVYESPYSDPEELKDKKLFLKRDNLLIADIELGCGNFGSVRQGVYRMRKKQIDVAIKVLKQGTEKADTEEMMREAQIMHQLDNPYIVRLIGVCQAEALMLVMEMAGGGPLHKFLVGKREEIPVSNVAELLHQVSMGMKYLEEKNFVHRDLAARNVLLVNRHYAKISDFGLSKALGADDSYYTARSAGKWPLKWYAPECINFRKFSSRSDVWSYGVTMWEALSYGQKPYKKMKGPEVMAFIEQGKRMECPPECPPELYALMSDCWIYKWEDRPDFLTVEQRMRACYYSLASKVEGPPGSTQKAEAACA

[14] = molecular target: T2, Tyrosine-protein kinase ZAP-70 (Homo sapiens); conditions: at 1 µM
[15] = molecular target: Serine/threonine-protein kinase B-raf (Homo sapiens) (UniProt P15056); conditions: at 0.1 µM
Chain of Serine/threonine-protein kinase B-raf (Homo sapiens) (P15056 whole entry): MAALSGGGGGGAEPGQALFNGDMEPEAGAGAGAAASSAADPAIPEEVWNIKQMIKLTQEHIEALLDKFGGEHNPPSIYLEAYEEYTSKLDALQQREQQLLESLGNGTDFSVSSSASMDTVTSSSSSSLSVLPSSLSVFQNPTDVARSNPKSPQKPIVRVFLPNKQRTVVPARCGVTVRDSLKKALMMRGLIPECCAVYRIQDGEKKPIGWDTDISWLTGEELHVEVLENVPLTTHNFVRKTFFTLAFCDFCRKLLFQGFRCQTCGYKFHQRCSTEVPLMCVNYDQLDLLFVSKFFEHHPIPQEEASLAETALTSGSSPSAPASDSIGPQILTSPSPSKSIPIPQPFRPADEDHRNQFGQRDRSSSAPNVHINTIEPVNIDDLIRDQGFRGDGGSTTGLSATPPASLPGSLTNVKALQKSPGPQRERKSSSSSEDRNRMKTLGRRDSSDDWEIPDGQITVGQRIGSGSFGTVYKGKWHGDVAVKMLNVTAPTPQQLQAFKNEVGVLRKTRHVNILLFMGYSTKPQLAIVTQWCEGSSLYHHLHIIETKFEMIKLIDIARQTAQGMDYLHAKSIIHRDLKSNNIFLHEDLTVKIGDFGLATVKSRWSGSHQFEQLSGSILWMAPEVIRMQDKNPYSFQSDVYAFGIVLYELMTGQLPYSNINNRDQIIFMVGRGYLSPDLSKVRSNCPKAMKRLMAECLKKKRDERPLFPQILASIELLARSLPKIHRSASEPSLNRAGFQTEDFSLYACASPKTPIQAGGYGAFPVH

[16] = molecular target: Serine/threonine-protein kinase B-raf (Homo sapiens) (UniProt P15056); conditions: at 1 µM
[17] = tested on: Serine/threonine-protein kinase B-raf (Homo sapiens), P15056 [V600E]; conditions: at 0.1 µM
Chain of Serine/threonine-protein kinase B-raf (Homo sapiens), P15056 [V600E] (P15056 whole entry V600E): as the sequence (P15056 whole entry) above, with V600E counted along it

[18] = tested on: Serine/threonine-protein kinase B-raf (Homo sapiens), P15056 [V600E]; conditions: at 1 µM
[19] = molecular target: RAF proto-oncogene serine/threonine-protein kinase (Homo sapiens) (UniProt P04049); conditions: at 0.1 µM;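 note: values are mean CRAF kinase inhibition from profiling of the GSK Published Kinase Inhibitor Set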
Chain of RAF proto-oncogene serine/threonine-protein kinase (Homo sapiens) (P04049 whole entry): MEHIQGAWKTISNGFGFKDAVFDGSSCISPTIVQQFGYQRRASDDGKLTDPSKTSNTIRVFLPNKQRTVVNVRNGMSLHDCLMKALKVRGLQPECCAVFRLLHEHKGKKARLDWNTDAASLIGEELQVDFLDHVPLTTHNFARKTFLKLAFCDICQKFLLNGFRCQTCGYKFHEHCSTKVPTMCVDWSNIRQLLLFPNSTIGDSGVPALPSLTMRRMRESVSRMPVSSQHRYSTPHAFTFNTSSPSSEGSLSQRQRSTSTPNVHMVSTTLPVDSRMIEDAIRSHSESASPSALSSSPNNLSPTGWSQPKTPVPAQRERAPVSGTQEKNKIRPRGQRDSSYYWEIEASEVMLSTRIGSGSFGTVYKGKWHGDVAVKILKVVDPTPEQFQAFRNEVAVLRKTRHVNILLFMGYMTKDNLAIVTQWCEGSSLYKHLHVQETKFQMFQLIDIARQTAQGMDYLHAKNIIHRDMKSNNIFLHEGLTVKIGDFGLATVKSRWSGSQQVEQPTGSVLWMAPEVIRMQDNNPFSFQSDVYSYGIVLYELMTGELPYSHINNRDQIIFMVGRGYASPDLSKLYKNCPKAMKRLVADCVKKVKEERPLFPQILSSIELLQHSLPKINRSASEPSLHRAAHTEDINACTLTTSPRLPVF

[20] = tested on: T3, Receptor-type tyrosine-protein kinase FLT3 (Homo sapiens), P36888 [D835Y]; conditions: at 0.1 µM
T3 sequence (whole entry): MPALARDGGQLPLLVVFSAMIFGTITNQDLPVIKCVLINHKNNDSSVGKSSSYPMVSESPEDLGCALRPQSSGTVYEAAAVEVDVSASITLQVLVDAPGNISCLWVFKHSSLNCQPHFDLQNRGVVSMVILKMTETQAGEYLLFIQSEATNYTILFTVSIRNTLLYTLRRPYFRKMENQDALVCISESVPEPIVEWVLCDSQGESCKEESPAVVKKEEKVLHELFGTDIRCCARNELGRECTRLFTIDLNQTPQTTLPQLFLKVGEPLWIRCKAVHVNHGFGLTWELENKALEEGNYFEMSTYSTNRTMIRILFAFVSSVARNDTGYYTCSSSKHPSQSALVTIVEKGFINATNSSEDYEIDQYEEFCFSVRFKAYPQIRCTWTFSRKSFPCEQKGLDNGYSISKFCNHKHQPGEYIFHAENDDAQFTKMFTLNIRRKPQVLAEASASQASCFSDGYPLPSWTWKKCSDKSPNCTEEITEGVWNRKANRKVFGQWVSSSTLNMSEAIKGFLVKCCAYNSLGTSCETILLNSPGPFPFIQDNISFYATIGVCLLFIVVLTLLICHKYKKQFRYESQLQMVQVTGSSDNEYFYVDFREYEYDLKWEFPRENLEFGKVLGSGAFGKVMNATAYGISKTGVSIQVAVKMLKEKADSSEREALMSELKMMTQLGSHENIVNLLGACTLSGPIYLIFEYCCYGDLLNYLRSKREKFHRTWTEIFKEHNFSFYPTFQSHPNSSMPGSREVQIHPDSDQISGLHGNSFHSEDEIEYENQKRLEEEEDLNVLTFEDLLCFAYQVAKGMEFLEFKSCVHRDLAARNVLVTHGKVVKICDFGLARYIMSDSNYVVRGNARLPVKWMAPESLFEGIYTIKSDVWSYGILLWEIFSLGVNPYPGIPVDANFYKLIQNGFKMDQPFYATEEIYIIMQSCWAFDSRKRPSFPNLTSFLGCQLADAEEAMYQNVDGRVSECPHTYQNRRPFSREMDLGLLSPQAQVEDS

Chain of Fibroblast growth factor receptor 4 (Homo sapiens) (P22455 22-802 limits assumed): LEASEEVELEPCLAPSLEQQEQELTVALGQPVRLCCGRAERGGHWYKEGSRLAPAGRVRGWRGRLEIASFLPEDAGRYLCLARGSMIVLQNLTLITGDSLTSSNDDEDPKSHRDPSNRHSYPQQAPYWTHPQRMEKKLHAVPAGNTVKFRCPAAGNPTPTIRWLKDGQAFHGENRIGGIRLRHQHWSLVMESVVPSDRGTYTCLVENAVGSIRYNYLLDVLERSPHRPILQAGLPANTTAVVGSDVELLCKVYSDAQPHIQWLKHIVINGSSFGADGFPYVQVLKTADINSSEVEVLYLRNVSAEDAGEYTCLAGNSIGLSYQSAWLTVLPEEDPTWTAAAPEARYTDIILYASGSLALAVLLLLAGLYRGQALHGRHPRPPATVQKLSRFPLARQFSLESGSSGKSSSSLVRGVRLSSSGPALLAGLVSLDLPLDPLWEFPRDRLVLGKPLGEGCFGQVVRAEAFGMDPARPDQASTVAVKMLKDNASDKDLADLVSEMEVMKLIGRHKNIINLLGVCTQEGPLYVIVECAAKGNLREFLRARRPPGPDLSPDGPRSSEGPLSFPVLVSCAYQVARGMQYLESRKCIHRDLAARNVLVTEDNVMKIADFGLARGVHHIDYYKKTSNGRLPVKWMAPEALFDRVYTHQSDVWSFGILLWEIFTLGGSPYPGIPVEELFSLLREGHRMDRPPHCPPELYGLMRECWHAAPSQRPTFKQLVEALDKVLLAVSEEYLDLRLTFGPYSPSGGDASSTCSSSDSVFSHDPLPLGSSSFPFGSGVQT
Chain of Tyrosine-protein kinase Fgr (Homo sapiens) (P09769 2-529 limits assumed): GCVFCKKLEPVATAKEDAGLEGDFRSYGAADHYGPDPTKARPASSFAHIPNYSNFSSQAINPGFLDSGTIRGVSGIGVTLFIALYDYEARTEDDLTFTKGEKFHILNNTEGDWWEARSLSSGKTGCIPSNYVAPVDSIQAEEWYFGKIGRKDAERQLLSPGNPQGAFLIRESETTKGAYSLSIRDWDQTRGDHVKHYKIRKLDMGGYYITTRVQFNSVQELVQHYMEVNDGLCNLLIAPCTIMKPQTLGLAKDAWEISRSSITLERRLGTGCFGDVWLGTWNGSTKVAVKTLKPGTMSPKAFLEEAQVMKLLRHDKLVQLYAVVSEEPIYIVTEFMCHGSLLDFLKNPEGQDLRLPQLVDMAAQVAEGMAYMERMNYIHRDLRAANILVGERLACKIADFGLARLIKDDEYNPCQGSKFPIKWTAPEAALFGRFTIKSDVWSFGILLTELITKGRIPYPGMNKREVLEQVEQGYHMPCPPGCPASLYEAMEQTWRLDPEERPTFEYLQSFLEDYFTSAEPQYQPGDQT

Row | Structure (SMILES) | inhibition [1] [%] | inhibition [2] [%] | inhibition [3] [%] | inhibition [4] [%] | inhibition [5] [%] | inhibition [6] [%] | inhibition [7] [%] | inhibition [8] [%] | inhibition [9] [%] | inhibition [10] [%] | inhibition [11] [%] | inhibition [12] [%] | inhibition [13] [%] | inhibition [14] [%] | inhibition [15] [%] | inhibition [16] [%] | inhibition [17] [%] | inhibition [18] [%] | inhibition [19] [%] | inhibition [20] [%]
1 | COC(=O)Nc1nc2ccc(Sc3ccc(NC(=O)Nc4cc(C(F)(F)F)ccc4F)cc3)cc2[nH]1 | -0.24 | 1.66 | 3.71 | 4.5 | 37.7 | 4.87 | 32.6 | 0.01 | 1.03 | 21.9 | -0.49 | 5.58 | 3.14 | -0.65 | 1.01 | 14.8 | -0.53 | 17.5 | -1.08 | 
2 | C/C(Nc1ccc(S(N)(=O)=O)cc1)=C1/C(=O)Nc2ccccc21 | 3.59 | 0.92 | 11.4 | 10.8 | 23.6 | 13.9 | 62.9 | 6.88 | 1.52 | 16.8 | -1.58 | 14.1 | -2.58 | 0.18 | -1.47 | 0.23 | -2.48 | -0.68 | -5.23 | 7.17
3 | NC(=O)c1ccc(Oc2nccc(-c3c(-c4ccc(F)cc4)ncn3C3CCNCC3)n2)cc1 | 3.45 | 1.87 | 3.62 | 0.89 | -0.43 | 2.76 | 4.78 | -4.56 | 2.41 | 4.62 | 4.3 | 4.13 | 2.59 | 4.42 | 7.51 | 10.8 | 4.69 | 5.64 | 3.18 | 0.27
4 | CCc1cccc(CC)c1/C=C/c1cncc(C(=O)NC)c1 | 0.35 | 3.25 | 11.7 | 4.96 | 2.13 | 2.07 | 4.49 | -3.91 | 1.2 | 2.78 | 3.04 | -1.48 | 0.45 | 0.77 | 3.23 | 2.6 | 2.71 | 2.87 | 5.4 | 2.46
5 | CN(c1ccc(NC(=O)Nc2c(Cl)cccc2Cl)cc1)c1ccnc(Nc2cccc(CS(C)(=O)=O)c2)n1 | 2.06 | 24.3 | 51.9 | 38.5 | 51 | 78.2 | 84.9 | 1.51 | 4.61 | 17.4 | 17.6 | 28.2 | 4.97 | 9.82 | 1.79 | 4.11 | 2.49 | 5.8 | 0.7 | 28.2
6 | NS(=O)(=O)c1ccc(Nc2cc(-c3ccc(O)c(F)c3)n[nH]2)cc1 | 0.53 | 0.78 | 13.7 | 2.34 | 14.3 | 33.7 | 79.4 | 5.71 | 8.31 | 52.3 | -3.77 | 11.7 |  |  | -4.38 | -2.42 | -4.83 | -3.52 | -4.11 | 5.5
7 | NS(=O)(=O)c1ccc(N/N=C2\C(=O)Nc3ccc(C(=O)NCCCn4ccnc4)cc32)cc1 | 2.46 | 5.97 | 13.4 | 0.63 | 5.48 | 3.35 | 18.5 | -1.72 | 4.1 | 9.93 | 5.35 | 24.1 | 0.31 | 8.11 | 10.7 | 38.4 | 11.3 | 38.9 | 5.92 | 2.34
8 | Nc1nccc(-c2c(-c3ccc(F)cc3)ncn2C2CCC(O)CC2)n1 (centres undefined) | 0.55 | 1.87 | 16.5 | 0.09 | 1.16 | 1.8 | -0.14 | 0.09 | 0.62 | 2.9 | 5.1 | 40 | -8.32 | 1.54 | -2.22 | -1.06 | -3.35 | -2.66 | -4.81 | 3.94
9 | COc1cc(Nc2ncc(-c3ccccc3)o2)cc(OC)c1OC | 1.36 | 3.9 | 29.4 | 8.63 |  | 61.7 | 90.8 | 6.55 | -1.23 | 1.3 | 11.5 | 46.6 | -2.95 | 0.62 | -1.68 | -1.94 | -1.66 | -1.09 | -3.29 | 14.2
10 | O=C(Nc1n[nH]c2nc(-c3ccco3)ccc12)C1CC1 | 2.6 | 0.22 | 4.92 | 1.05 | 7.88 | 0.89 | 9.22 | -1.09 | 2.23 | 8.73 | 0.35 | 0.02 | 0.28 | 0.47 | 1.98 | 3.43 | 1.17 | 4.38 | 4.75 | -0.89
11 | C[C@@H](Oc1cc(-n2cnc3ccc(OC4CCN(C)CC4)cc32)sc1C(N)=O)c1ccccc1Cl | -1.19 | 3.65 | 4.89 | 1.54 | 3.12 | 3.07 | 14.4 | -7.54 | 2.39 | 4.84 | -0.81 | 3.04 | -2.84 | -1.32 | 5.72 | 7.68 | 4.5 | 3.24 | 2.09 | 1.72
12 | CN1CCN(CCCNc2nc3ccc(Oc4ccc(NC(=O)Nc5cc(C(F)(F)F)ccc5F)cc4)cc3[nH]2)CC1 | -0.18 | 1.31 | 8.15 | 12.7 | 40.7 | 15 | 61.2 | 0.88 | 1.94 | 19.1 | -0.61 | -1.74 | -0.98 | 2.82 | 2.28 | 13.7 | 2.94 | 16.6 | 2.41 | -5.77
13 | CCC(=O)Nc1ccc(C)c(-c2ccc(C(=O)NCC3CC3)cc2)c1 | 1 | 1.7 | 4.31 | 0.67 | 4.22 | 3.07 | 3.74 | -0.87 | 2.6 | 2.68 | 3.12 | 4.01 | -4.93 | 1.46 | 4.61 | 4.76 | 3.97 | 4.63 | 2.89 | 
14 | O=C1Nc2ccc(I)cc2C1=Cc1cc(Br)c(O)c(Br)c1 | 5.57 | 0.14 | 3.52 | -0.02 | -1.49 | 2.03 | 5.54 | -0.2 | 2.41 | 3.68 | 2.36 | 4.8 | 3.85 | 5.52 | 6.02 | 15 | 4.33 |  | 8.31 | -4.08
